In ChEMBL document CHEMBL1157539, “Thousands of chemical starting points for antimalarial lead identification” (Nature, 2010):

Tested on: HepG2
Assay: GSK_TCMDC: Percent inhibition of human HepG2 cell line. Test compounds present at 10uM.
Type: functional

With CC(C)CCN1CCC(Oc2ccc(NC(=O)c3ccc(F)cc3)cc2Cl)CC1.O=C(O)C(F)(F)F as the compound, how does the Inhibition read?
Its Inhibition is 33%.

Which Inhibition does the source give for CC(C)COc1ccc(Cl)cc1Cc1nc(-c2nc3ccc(CN4CCCC4)cc3[nH]2)co1.Cl here?
The Inhibition was 50%.

With COc1ccc2nc(-c3ccccc3)cc(NCCN(C)C)c2c1 as the compound, how does the Inhibition read?
The Inhibition was 0%.

Which Inhibition does the source give for O=C(Nc1cccc(C(F)(F)F)c1)c1cccc(S(=O)(=O)NCC2CCN(CC3CCCCC3)CC2)c1.O=C(O)C(F)(F)F here?
The Inhibition was 27%.

With O=C(/C=C/c1ccc(Cl)cc1)NCCCCCN1CCCC(C(=O)Nc2ccc(Cl)c(Cl)c2)C1 (stereo not given) as the compound, how does the Inhibition read?
The Inhibition was 27%.
